Data as given in PubChem BioAssay (NCATS).
A number with no mark means an inactive call. Results filed as inconclusive are left out. Entries that show only a call come without a potency. The source made the active and inactive calls. Unless noted, calls follow the shape of the dose curve; as a rule, active = well fitted curve in the direction sought with a large enough effect; inconclusive = small, poorly fitted or top-dose-only effect, or another doubt; inactive = no such curve, though single readings can be large; an effect the other way counts as inactive or inconclusive.

Columns and labels:
[1] = Cell Viability - BJ (AID 421; calls by dose curve;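 also: potency is read from the fitted curve at half-maximal effect; cells exposed to compound for 40 hours at 37 °C before readout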); settings: BJ fibroblast viability, qHTS
Procedure, shortened: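 Luminescent ATP signal (CellTiter-Glo, 20 min at room temperature) served as the read-out of viable BJ cells after 40 hours of compound treatment. Responses were scaled between DMSO and 100 uM tamoxifen, and AC50 values were obtained by Hill modeling.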

[2] = Cell Viability - Hek293 (AID 427;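 active = compounds whose dose-response curve shows a full or clear partial loss of cell viability, called from curve shape rather than a numeric limit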;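 also: potency is read from the fitted curve at half-maximal effect; cells exposed to compound for 40 hours at 37 °C before reading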); settings: qHTS
Procedure, shortened: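 Luminescent ATP read-out (CellTiter-Glo, 20 min RT) after 40 hr compound exposure at 37 °C in complete medium. Signal normalized to DMSO (basal) and 100 uM tamoxifen (100% inhibition); concentration-response fitted with the standard Hill equation to give AC50.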

[3] = Cell Viability - MRC5 (AID 434; calls by dose curve;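 also: potency is read from the fitted curve at half-maximal effect; cells exposed to compound for 40 hours at 37 °C; potency reflects cytotoxicity seen as loss of intracellular ATP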); settings: MRC5 lung fibroblast viability, qHTS
Procedure, shortened: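 AC50 values come from Hill-equation fits of intracellular ATP loss, measured by CellTiter-Glo luminescence. Normal lung fibroblasts (MRC5) had 40 hr compound treatment at 37 C, normalized between DMSO and 100 uM tamoxifen.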

[4] = Cell Viability - SK-N-SH (AID 435; calls by dose curve;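 also: potency is read from the fitted curve at half-maximal effect; compound exposure lasted 40 h at 37 °C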); settings: SK-N-SH neuroblastoma cell viability qHTS
Procedure, shortened: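 Luminescent ATP signal served as the viability read-out after 40 hours of compound treatment of human neuroblastoma SK-N-SH cells. Concentration-response data, scaled between DMSO and 100 uM tamoxifen, gave AC50 values by standard Hill modeling.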

[5] = Cell Viability - SH-SY5Y (AID 544); settings: SH-SY5Y neuroblastoma cell viability; viability change, negative = cytotoxic: at 92.2 µM (top of the series); also: nearly all actives have a fitted effect of over 55% in size
Procedure, shortened: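 Quantitative HTS in SH-SY5Y neuroblastoma cells, 40 hr treatment at 37 °C, ATP content by luciferase luminescence; AC50 from Hill fits.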

[6] = Cellular Toxicity (caspase-3) HepG2 (AID 654); settings: HepG2 caspase-3 activation, luminescence; series mostly up to 92.2 µM;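 also: cells exposed to compound for 16 hours before reading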
Procedure, shortened: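 Concentration-response AC50 values reflect caspase-3/7 induction in HepG2 cells after 16 hours of compound exposure, quantified by luminescence from liberated aminoluciferin and referenced to 100 uM tamoxifen as full stimulation.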

[7] = Cellular Toxicity (caspase-3) Jurkat (AID 655); settings: Jurkat caspase-3 activation, luminescence; caspase-3 activation: at 92.2 µM (top of the series), DMSO = 0%, tamoxifen = 100%;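 also: cells exposed to compound for 16 h at 37 °C before reading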
Procedure, shortened: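 5000 Jurkat cells/well; compound 16 hr, 37 °C; Caspase-Glo 3/7 added, 20 min RT; luminescence read. Norm: DMSO = 0%, tamoxifen 100 uM = 100%. AC50, Hill model.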

[8] = Cellular Toxicity (caspase-3) HUV-EC-C (AID 656); settings: HUV-EC-C cells, caspase-3 activation (apoptosis); series mostly up to 92.2 µM
Procedure, shortened: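 qHTS; HUV-EC-C, 1000 cells/well; 5 hr settle, 16 hr cmpd, 37°C; Caspase-Glo 3/7, 20 min RT; luminescence. Norm: DMSO = 0%, tamoxifen 100 uM = 100%. Hill-fit AC50.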

[9] = Cellular Toxicity (caspase-3) SHSY5Y (AID 657); settings: SH-SY5Y caspase-3 activation; series mostly up to 91.7 µM
Procedure, shortened: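 qHTS, SH-SY5Y, 1500 cells/well, 5 h pre-incubation 37 °C; compound 16 h 37 °C; Caspase-Glo 3/7 1 h RT; luminescence. Norm.: DMSO = 0, 10 uM staurosporine = 100%. Hill fit → AC50.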

[10] = Cellular Toxicity (caspase-3) BJ (AID 658); settings: BJ fibroblasts, luminescence; Potency: caspase-3 activation; series mostly up to 91.7 µM
Procedure, shortened: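 Caspase-Glo 3/7 luminescence, read 1 hr after reagent at room temperature, in normal BJ fibroblasts exposed 16 hours at 37 °C. AC50 values from Hill-equation concentration-response, scaled between DMSO basal and 10 uM staurosporine as 100%.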

[11] = Cellular Toxicity (caspase-3) MRC-5 (AID 659); settings: MRC-5 cells, luminescence, normalized: DMSO 0%, 10 µM staurosporine 100%; series mostly up to 91.7 µM
Procedure, shortened: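 Luminescent Caspase-Glo 3/7 read-out (1 h, room temperature) after a 16 h, 37 °C compound exposure of MRC-5 lung fibroblasts at 1500 cells/well. Concentration-response AC50 from Hill equation; 0% DMSO, 100% 10 uM staurosporine.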

[12] = Cellular Toxicity (caspase-3) Mesangial (AID 660); settings: mesangial cells, normalized: DMSO 0%, 100 µM tamoxifen 100%; series mostly up to 91.7 µM;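 also: combined caspase 3 and 7 activity read by Caspase-Glo luminescence; cells exposed to compound for 16 h before the caspase read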
Procedure, shortened: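 AC50 values come from Hill-equation fits of caspase 3/7 activation, measured as Caspase-Glo luminescence in human glomerular mesangial cells exposed to compound for 16 h at 37 °C; 100% set by 100 uM tamoxifen.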

[13] = Cellular Toxicity (caspase-3) SK-N-SH (AID 661); settings: SK-N-SH caspase-3 activation, qHTS, DMSO as zero, staurosporine as full; series mostly up to 91.7 µM
Procedure, shortened: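 Apoptosis readout in SK-N-SH neuroblastoma: Caspase-Glo 3/7 luminescence following 16 hr treatment in complete culture medium. Normalization used DMSO and 10 uM staurosporine controls.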

[14] = Cellular Toxicity (caspase-3) H-4-II-E (AID 663); settings: H-4-II-E rat hepatoma; Potency: caspase-3 activation; series mostly up to 92.2 µM;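 also: cells exposed to compound for 16 hr before readout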
Procedure, shortened: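 Caspase 3/7 activation measured by luminescent aminoluciferin substrate cleavage after 16 hr compound treatment of H-4-II-E cells in complete medium. Increase normalized between DMSO (basal) and 100 uM tamoxifen (100%); Hill-equation AC50 from concentration-response.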

[15] = Cellular Toxicity (caspase-3) Hek293 (AID 664); settings: HEK293 caspase-3 activation, DMSO = 0%, 100 µM tamoxifen = 100%; at 92.2 µM (top of the series);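 also: cells exposed to compound for 16 h at 37 °C before readout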
Procedure, shortened: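 Apoptosis readout: Caspase-Glo 3/7 signal in human HEK293 cells following 16-hour compound incubation. Responses scaled between DMSO baseline and 100 uM tamoxifen.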

[16] = Cellular Toxicity (caspase-3) N2a (AID 665); settings: N2a cells, luminescence, normalized: DMSO 0%, 10 µM staurosporine 100%; series mostly up to 92.2 µM;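 also: compound exposure lasted 16 h at 37 °C before readout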
Procedure, shortened: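 Concentration-response qHTS: compound-induced caspase-3/7 luminescence in N2a cells (16 h, 37 °C), relative to DMSO and 10 uM staurosporine controls; AC50 obtained using the standard Hill equation.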

[17] = molecular target: Cytochrome P450 3A4 (Homo sapiens) (UniProt P08684); experiment: qHTS Assay for Inhibitors and Substrates of Cytochrome P450 3A4 (AID 884); settings: recombinant CYP3A4, Luciferin-PPXE luminescence; series mostly up to 57.1 µM; also: potency is read from the fitted curve at half-maximal effect; nearly all actives have a fitted effect of over 50% in size
Procedure, shortened: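 Luminescent readout of luciferin produced by CYP3A4 (20 nM) dealkylation of Luciferin-PPXE, 25 uM (its KM). NADPH-driven reaction ran 60 min at RT after 10 min compound preincubation; data scaled to 57 uM ketoconazole as 100% inhibition.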

[18] = molecular target: Cytochrome P450 3A4 (Homo sapiens) (UniProt P08684); experiment: qHTS Assay for Activators of Cytochrome P450 3A4 (AID 885); settings: recombinant CYP3A4, Luciferin-PPXE luminescence, 60 min; series mostly up to 11.4 µM; also: nearly all actives have a fitted effect of over 65% in size
Procedure, shortened: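 CYP3A4 activity: Luciferin-PPXE O-dealkylation, 25uM substrate, 200mM KPO4, RT throughout. Read-out is luciferase luminescence; higher values reflect activation.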

[19] = Cell Viability - LYMP2-001 (AID 921); settings: LYMP2-001 lymphoblastoid cell viability; series mostly up to 92.2 µM;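 also: cells exposed to compound for 24 h at 37 °C; nearly all actives have a fitted effect of over 70% in size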
Procedure, shortened: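 Steps: seed 2500 lymphoblastoid cells/well; 5 hr, 37 C; add compound; 24 hr, 37 C; CellTiter-Glo reagent, 30 min room temperature; read luminescence. Concentration-response modeled by Hill equation for AC50.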

Sequence of Cytochrome P450 3A4 (Homo sapiens) (P08684 whole entry, looked up): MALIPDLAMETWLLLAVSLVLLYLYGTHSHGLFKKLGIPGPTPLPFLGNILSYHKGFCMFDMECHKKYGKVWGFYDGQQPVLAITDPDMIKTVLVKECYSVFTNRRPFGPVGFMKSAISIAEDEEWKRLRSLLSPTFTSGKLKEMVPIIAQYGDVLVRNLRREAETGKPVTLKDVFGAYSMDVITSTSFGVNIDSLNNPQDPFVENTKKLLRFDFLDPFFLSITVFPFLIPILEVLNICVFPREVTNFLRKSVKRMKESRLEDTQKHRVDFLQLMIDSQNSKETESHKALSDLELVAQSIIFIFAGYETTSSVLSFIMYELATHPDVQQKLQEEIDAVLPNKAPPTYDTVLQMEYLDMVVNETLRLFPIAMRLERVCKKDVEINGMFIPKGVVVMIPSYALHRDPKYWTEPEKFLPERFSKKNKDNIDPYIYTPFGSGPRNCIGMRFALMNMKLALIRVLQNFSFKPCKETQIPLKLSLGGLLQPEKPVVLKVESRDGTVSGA

Question: Which results are given for `Cc1cc2nc(N)sc2cc1C`?
Answer: Potency [1]: > 92 µM; Potency [2]: > 92 µM; Potency [3]: > 92 µM; Potency [4]: > 92 µM; Potency [5]: inactive; Potency [6]: inactive; Potency [7]: inactive; Potency [8]: inactive; Potency [9]: inactive; Potency [10]: inactive; outcome [11]: inactive; outcome [12]: inactive; outcome [13]: inactive; Potency [14]: inactive; caspase-3 activation [15]: -7.89%; outcome [16]: inactive; Potency [17]: 15.8 µM (active); Potency [18]: inactive; Potency [19]: inactive
